Here are results for 40 molecules from PubChem BioAssay (Tox21).

Inconclusive results are not listed. Calls of active or inactive are those of the source. The call rests on the fitted dose curve; in most records, active means well fitted cell-killing curve with a large enough effect in the repeat runs; inconclusive means weak or mixed curves, or effect the other way; inactive means flat fitted curve, though single readings scatter.

The experiment in a line: qHTS assay to identify small molecule antagonists of the androgen receptor (AR) signaling pathway using the MDA cell line - cell viability counter screen (AID 743041; further: nearly all actives have a fitted effect of over 45% in size). The note with it: MDA-kb2 viability, CellTiter-Fluor, 16 h, cells co-treated with R1881 androgen agonist; series mostly up to 70.3 µM. The source says: National Center for Advancing Translational Sciences [NCATS]
NIH Chemical Genomics Center [NCGC]
U.S. Environmental Protection Agency [EPA]
National Institutes of Environmental Health Sciences [NIEHS]
National Toxicology Program [NTP]
U.S. Food and Drug Administration [FDA]
Androgen receptor (AR), a nuclear hormone receptor, plays a critical role in AR-dependent prostate cancer and other androgen related diseases. Endocrine disrupting chemicals (EDCs) and their interactions with steroid hormone receptors like AR may cause disruption of normal endocrine function as well as interfere with metabolic homeostasis, reproduction, developmental and behavioral functions. To identify the compounds that inhibit AR signaling, MDA-kb2 AR-luc cell line (from ATCC, deposited by Wilson et al.) was used to screen the Tox21 10K compound library. MDA-kb2 AR-luc cell line is human breast carcinoma cell line that was stably transfected with a luciferase reporter gene under control of the MMTV promoter containing response elements for both androgen receptor (AR) and glucocorticoid receptor (GR). The cytotoxicity of the Tox21 compound library against the MDA-kb2 AR-luc cell line was tested in parallel by measuring the cell viability using CellTiter-Fluor assay (Promega, Madison, WI) in the same wells.
Tox21 Assay Protocol Summary:
MDA-kb2 AR-luc cells were dispensed at 3,000 cells/4 uL/well of culture medium into white wall/solid-bottom 1536-well plates using a Multidrop Combi (ThermoFisher Scientific, Waltham, MA) dispenser. After the assay plates were incubated at a 37C and 0% CO2 for 5 hr, 23 nL of compounds dissolved in DMSO, positive controls or DMSO only was transferred to the assay plate by a Pintool station (Kalypsys, San Diego, CA), followed by addition of 1 uL of agonist (R1881) in culture medium using a Bioraptr Flying Reagent Dispenser (FRD) workstation (Beckman Coulter, Indianapolis, IN, USA). The plates were incubated at a 37C and 0% CO2 for 16 h. After 15.5 h incubation, 1uL of CellTiter-Fluor reagent (Promega) was added using a Bioraptr FRD to each plate for measuring cytotoxicity. The fluorescence intensity was quantified on a ViewLux plate reader (PerkinElmer, Shelton, CT) following 30 min incubation at 37C and 0% CO2.
For `OCC(O)CCl` (stereo not given), the result was inactive.
With `Nc1ccc([As](=O)(O)O)cc1`, the result was inactive.
For `CN(C)C(=O)C(c1ccccc1)c1ccccc1`, the result was inactive.
As for `Cc1cc(O)ccc1Cl`, the result was inactive.
Consider `Cc1ccc(N=C=O)cc1N=C=O`, for which the outcome was inactive.
With `CNC(=O)O/N=C/C(C)(C)SC`, the result was inactive.
With `O=[N+]([O-])c1cc([As](=O)(O)O)ccc1O`, the outcome was inactive.
Regarding `O=C(O)C1C(C(=O)O)C2(Cl)C(Cl)=C(Cl)C1(Cl)C2(Cl)Cl` (stereo not given), the outcome was inactive.
The value for `COc1nc(NC(C)C)nc(NC(C)C)n1` was “inactive”; that for `Cc1ccccc1N` was “inactive”.
Take `C[C@H]1C(=O)O[C@@H]2CCN3CC=C(COC(=O)[C@](C)(O)[C@]1(C)O)[C@H]23`: the outcome was inactive.
The value for `Nc1nc(N)nc(NC2CC2)n1` was “inactive”; that for `CNC(=O)Oc1cccc2ccccc12` was “inactive”; that for `OCCCCO` was “inactive”.
Next, `CNC(=O)O/N=C/C(C)(C)S(C)=O` (stereo not given): “inactive”.
On to `CC(=O)/C=C/c1ccccc1`, for which the outcome was inactive.
`O=[N+]([O-])c1ccc(Cl)c(Cl)c1`: the result was inactive.
Next, `CN(C)C(=O)Nc1cccc(C(F)(F)F)c1`: “inactive”.
With `O=[N+]([O-])c1ccc(Cl)cc1`, the outcome was inactive.
With `CCSC(=O)N1CCCCCC1`, the result was inactive.
Take `CN(C)NC(=O)CCC(=O)O`: the result was inactive.
In the case of `C/C=C/c1ccc2c(c1)OCO2`, the outcome was inactive.
Take `CN(C)C(=O)Cl`: the outcome was inactive.
On to `CN1C(=O)CCS(=O)(=O)C1c1ccc(Cl)cc1` (stereo not given), for which the outcome was inactive.
Consider `COC(=O)Nc1cccc(OC(=O)Nc2cccc(C)c2)c1`, for which the result was inactive.
`Nc1ncc([N+](=O)[O-])s1`: the outcome was inactive.
Consider `Cl[C@H]1OCCO[C@@H]1Cl`, for which the outcome was inactive.
In the case of `N#Cc1ccccn1`, the outcome was inactive.
For the molecule `CC[N+](=O)[O-]`, the outcome was inactive.
As to `Cc1cccc(C)c1N`, the outcome was inactive.
Regarding `O=C(O)C(Br)Br`, the outcome was inactive.
As to `O=P1(NCCCl)OCCCN1CCCl` (stereo not given), the outcome was inactive.
Turning to `CN(C)CCC#N`, the outcome was inactive.
Regarding `Cc1cccc(N)c1C`, the outcome was inactive.
As for `O=C(O)Cc1ccccc1`, the outcome was inactive.
Regarding `ClC(Cl)c1ccccc1`, the outcome was inactive.
The value for `CCCOC(=O)c1ccccc1C(=O)OCCC` was “inactive”.
With `Cc1ccc(N)cc1`, the outcome was inactive.
On to `CCCCCCCCCCCCCCCCCC(=O)O`, for which the outcome was inactive.
`CC(C)CCCCCCOC(=O)c1ccccc1C(=O)OCCCCCCC(C)C`: the result was inactive.
